Molecules are shown by their SMILES. Values without a mark were called inactive. Results filed as inconclusive are left out. Activity calls are given as the source filed them. Unless noted, calls follow the shape of the dose curve; as a rule, active = well fitted curve in either direction with a large enough effect (not every such curve was filed as active); inconclusive = small, poorly fitted or top-dose-only effect, or another doubt; inactive = flat fitted curve, though single readings scatter.

Test [1] in a line: NFAT Signaling Pathway (AID 444).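 Also: carbachol stimulus at about its EC50 of 1 µM final; % is scaled to controls: 0 for no effect and ±100 for the full control effect.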 As to conditions: Jurkat NFAT-bla M1, carbachol, beta-lactamase ratio, 5 h; at 17.2 µM (top of the series) unless noted. In short, it runs like this:
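Jurkat cells carrying an NFAT-driven β-lactamase reporter and co-transfected muscarinic M1 receptor were treated with compound plus carbachol (1 uM final, an EC50 level) for 5 h at 37 °C. CCF4 loading followed for 1 h at RT; 460/530 nm ratio gave %activity.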

Test [2] addresses Glucocorticoid receptor (Homo sapiens) (UniProt P04150). Kind of test: GR-GFP Redistribution (AID 450;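 active = compounds whose dose series gives a full or clear partial fitted curve of increased nuclear translocation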; also: potency is read from the fitted curve at half-maximal effect).
Test [3] is described as follows: Stat Signaling Pathway (AID 446).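 Also: ME-180 cervical cancer cells given 40 pM IL-6 alongside compound; SIE-controlled beta-lactamase reporter measured as 460/530 nm FRET emission ratio; % is scaled to controls: 0 for no effect and ±100 for the full control effect.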 The settings on record: ME-180 SIE beta-lactamase reporter, IL-6 stimulated, 5 h; at 17.2 µM (top of the series) unless noted. An outline of the steps:
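Reporter line: ME-180 cervical carcinoma, SIE-beta-lactamase. Treatment: compound with 40 pM IL-6, 5 hrs, 37 C, in low-serum OPTI-MEM with 10 mM HEPES pH 7.3. Detection: 460/530 nm fluorescence.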

Test [4] in a line: qHTS Assay for Identification of Small Molecule Agonists for Hypoxia Response Element Signaling Pathway (AID 914; active = well fitted activation curve with a large enough effect in the signal ratio, with a control signal flat, not every such curve was filed as active; the % refers to the signal ratio; also: % of control where 0% means no effect). As to conditions: ME-180 HRE-bla reporter, beta-lactamase ratio, CoCl2, 17 h; activation: stronger effect = higher value. An outline of the steps: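 ME-180 cells carrying an HRE-driven beta-lactamase reporter were treated with compounds in a titration series plus an EC50 level of CoCl2 for 17 h at 37 degrees Celsius; CCF4 readout as the 460nm/530nm ratio gave AC50 values.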

Test [5] addresses Glucocorticoid receptor (Homo sapiens) (UniProt P04150). The experiment in a line: GR-EFC Redistribution (AID 451; calls by dose curve; also: potency is read from the fitted curve at half-maximal effect). The settings on record: CHO-K1 GR-EFC translocation, beta-gal luminescence, 2 h. An outline of the steps: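 CHO-K1 cells stably expressing nuclear-localized β-gal enzyme acceptor and GR fused C-terminally to the enzyme donor fragment; ligand-driven nuclear translocation restores β-gal by complementation. Compounds titrated up to 46 uM final, 2 h at 37 °C; luminescence read.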

For test [6], the target named is Mitogen-activated protein kinase 10 (Mus musculus) (UniProt Q61831). Kind of test: JNK3 AlphaScreen Assay (AID 530).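 Also: kinase came from lysate of stimulated human HepG2 cells; signal reports phosphorylation of biotinylated GST-cJun 1-79 at Ser73 with 10 µM ATP; % is scaled to controls: 0 for no effect and ±100 for the full control effect.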 In short, it runs like this: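 Inhibitors reduce antibody binding to phosphorylated biotin-cJun, lowering AlphaScreen luminescence. Lysates from HepG2 cells pre-activated by IL-1beta plus TNF-alpha supplied JNK3; compounds were titrated.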
In test [7] the target is 3',5'-cyclic-AMP phosphodiesterase 4B (Homo sapiens) (UniProt Q07343). Kind of test: qHTS Assay for Inhibitors of PDE-IV (AID 607; active = well fitted activation curve with a large enough effect in the main read-out, with a control signal flat, not every such curve was filed as active; also: % of control where 0% means no effect). An outline of the steps:
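Cell-based read-out of cAMP via a modified cyclic nucleotide-gated channel and membrane potential dye (535/590 nm) in HEK293 cells expressing PDE4 endogenously. Compounds tested up to 22.9 uM final; 100 uM RO 20-1724 reference.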

The target of test [8] is Guanine nucleotide-binding protein G(i) subunit alpha-1 (Homo sapiens) (UniProt P63096). Kind of test: qHTS Assay for Inhibitors of RGS12 GoLoco Motif Activity (Green Fluorophore) (AID 879; active = well fitted curve in the direction sought with a large enough effect; an effect the other way counts as inactive or inconclusive;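 also: 0% = labeled peptide with Gαi1 and full inhibition = labeled peptide alone without protein; negative values mean loss of peptide binding seen as reduced polarization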). In short, it runs like this:
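Fluorescence polarization assay: 50 nM Gαi1 with 10 nM FITC-labeled RGS12 GoLoco peptide in 10 mM Tris pH 7.5, 150 mM NaCl, 0.1 mM GDP, 0.05% NP40, 10 min at room temperature with compound.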

In test [9] the target is Muscarinic acetylcholine receptor M1 (Rattus norvegicus) (UniProt P08482). The experiment in a line: qHTS Assay for Antagonists of Acetylcholine Muscarinic M1 Receptor: Kinetic Measurement of Intracellular Calcium Response (AID 943; active = well fitted curve in the direction sought with a large enough effect; an effect the other way counts as inactive or inconclusive;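 also: Fluo-4 calcium signal as peak divided by basal fluorescence over 4 min; nearly all actives have a fitted effect of over 75% in size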). In short, it runs like this:
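Rat M1-CHO cells, 2000/well, overnight → Fluo-4 no-wash dye with probenecid, 1 h 37C → compound 10 min, room temp → basal read 6 s → carbachol EC80 (100 nM) → 4 min kinetic read; peak/basal.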

Test [10] shares this target. The experiment in a line: qHTS Assay for Antagonists of Acetylcholine Muscarinic M1 Receptor: Measurement of IP-One Response (AID 944; active = well fitted curve in the direction sought with a large enough effect; an effect the other way counts as inactive or inconclusive; also: nearly all actives have a fitted effect of over 75% in size). An outline of the steps:
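M1-CHO (rat), 2000 cells/well, overnight recovery; cpd 10 min; carbachol EC80 (200 nM), 30 min, HEPES buffer + 50 mM LiCl pH 7.4; IP-One HTRF, Ex 337, Em 620/665 nm.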

Test [11] deals with Pyruvate kinase (Leishmania mexicana) (UniProt Q27686). Kind of test: qHTS Validation Assay for Inhibitors of Leishmania Mexicana Pyruvate Kinase (AID 945; active = well fitted curve in the direction sought with a large enough effect; an effect the other way counts as inactive or inconclusive; also: potency is read from the fitted curve at half-maximal effect). An outline of the steps: (§1)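 LmPYK E451W 0.2 nM; 0.5 mM PEP, 0.1 mM ADP, 7 mM MgCl2, 50 mM KCl, imidazole pH 7.2, 0.01% Tween 20, 0.05% BSA; 1 h RT; PKLight luminescence; DMSO-normalized.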
The target in test [12] is Pyruvate kinase PKM (Homo sapiens) (UniProt P14618). The experiment in a line: qHTS Assay for Activators of Human Muscle Pyruvate Kinase (AID 954; active = well fitted curve in the direction sought with a large enough effect, not every such curve was filed as active;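 also: 0% = uninhibited enzyme and -100% = no enzyme or full thiadiazolimine inhibition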). An outline of the steps:
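Human PKM2 activity is measured as ATP generation, detected by luciferase-coupled luminescence. The enzyme (0.1 nM) acts on 0.5 mM PEP and 0.1 mM ADP for 1 h at ambient temperature; data are normalized to uninhibited and full-inhibition wells.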

For test [13] the target is unchanged. Kind of test: qHTS Assay for Inhibitors of Human Muscle Pyruvate Kinase (AID 958; active = well fitted curve in the direction sought with a large enough effect; an effect the other way counts as inactive or inconclusive). An outline of the steps:
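Compound pinned into substrate mix (0.5 mM PEP, 0.1 mM ADP), then 0.1 nM PKM2 added; 1 h, RT. Stop/detection luciferase reagent added, luminescence read. Normalized to no-inhibition and no-enzyme or reference-inhibitor controls.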

Test [14] has as its target Pyruvate kinase (Leishmania mexicana) (UniProt Q27686). The experiment in a line: qHTS Validation Assay for Activators of Leishmania Mexicana Pyruvate Kinase (AID 959; active = well fitted curve in the direction sought with a large enough effect; an effect the other way counts as inactive or inconclusive). In short, it runs like this:
as §1

For test [15], the target named is Alpha-galactosidase A (Homo sapiens) (UniProt P06280). Kind of test: Counterscreen for Glucocerebrosidase Inhibitors: qHTS Assay for Human alpha-Galactosidase at pH 4.5 (AID 992; active = well fitted curve in the direction sought with a large enough effect; an effect the other way counts as inactive or inconclusive; also: 0% is about no effect). An outline of the steps: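 Quantitative HTS: compounds tested from 0.7 nM up to 77 uM against 2 nM enzyme with 80 uM 4-MU alpha-D-galactopyranoside. The 20 min room-temperature reaction is stopped with 1M NaOH/1M glycine, pH 10.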

Test [16] deals with alpha-glucosidase (Oryza sativa, rice) (UniProt Q653V4). The experiment in a line: Counterscreen for Glucocerebrosidase Inhibitors: qHTS Assay for Rice alpha-Glucosidase at pH 5.0 (AID 997; active = well fitted curve in the direction sought with a large enough effect; an effect the other way counts as inactive or inconclusive;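 also: 0% = full activity with enzyme and -100% = basal without enzyme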). An outline of the steps: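 Rice alpha-glucosidase (4 nM final) with 400 uM 4-methylumbelliferyl-alpha-D-glucopyranoside in citrate buffer pH 5.0, 20 min at room temperature, stopped at pH 10; fluorescence 365/440 nm, compounds 0.7 nM–77 uM, AC50 from Hill fits.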

Chain of Glucocorticoid receptor (Homo sapiens) (P04150 whole entry, looked up, the tested form may be a part): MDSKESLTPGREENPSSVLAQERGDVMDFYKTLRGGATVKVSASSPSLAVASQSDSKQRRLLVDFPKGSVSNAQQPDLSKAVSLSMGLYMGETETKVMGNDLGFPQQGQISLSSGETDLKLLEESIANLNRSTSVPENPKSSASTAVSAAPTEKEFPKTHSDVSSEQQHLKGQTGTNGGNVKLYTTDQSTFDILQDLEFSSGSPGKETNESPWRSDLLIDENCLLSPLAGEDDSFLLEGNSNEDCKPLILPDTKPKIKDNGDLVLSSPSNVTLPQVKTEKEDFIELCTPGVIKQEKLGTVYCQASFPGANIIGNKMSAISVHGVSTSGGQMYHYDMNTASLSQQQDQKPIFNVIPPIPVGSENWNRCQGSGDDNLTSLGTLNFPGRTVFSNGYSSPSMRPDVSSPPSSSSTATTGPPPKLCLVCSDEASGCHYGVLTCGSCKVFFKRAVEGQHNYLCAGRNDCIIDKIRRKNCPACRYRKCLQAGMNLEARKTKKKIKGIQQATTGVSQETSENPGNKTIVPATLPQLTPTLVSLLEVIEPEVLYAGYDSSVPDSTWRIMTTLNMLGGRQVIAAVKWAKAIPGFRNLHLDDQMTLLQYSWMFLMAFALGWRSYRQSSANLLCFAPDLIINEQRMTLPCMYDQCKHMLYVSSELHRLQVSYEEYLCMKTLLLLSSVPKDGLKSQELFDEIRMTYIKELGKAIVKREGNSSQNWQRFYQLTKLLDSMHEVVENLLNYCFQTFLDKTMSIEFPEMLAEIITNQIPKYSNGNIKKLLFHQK
Chain of Muscarinic acetylcholine receptor M1 (Rattus norvegicus) (P08482 whole entry, looked up): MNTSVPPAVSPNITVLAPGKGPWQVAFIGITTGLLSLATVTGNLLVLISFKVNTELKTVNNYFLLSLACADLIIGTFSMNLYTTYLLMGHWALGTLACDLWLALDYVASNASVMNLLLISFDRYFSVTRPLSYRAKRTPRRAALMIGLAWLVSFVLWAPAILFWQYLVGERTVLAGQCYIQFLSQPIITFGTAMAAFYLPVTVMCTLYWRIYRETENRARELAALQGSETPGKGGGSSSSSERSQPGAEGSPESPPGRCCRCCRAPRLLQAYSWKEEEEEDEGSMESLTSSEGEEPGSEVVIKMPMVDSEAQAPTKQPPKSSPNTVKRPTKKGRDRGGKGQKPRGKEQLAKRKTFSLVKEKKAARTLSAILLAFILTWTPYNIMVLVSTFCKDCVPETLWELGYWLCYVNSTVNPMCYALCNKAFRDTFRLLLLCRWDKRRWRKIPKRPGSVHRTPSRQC
Chain of Pyruvate kinase PKM (Homo sapiens) (P14618 whole entry, looked up): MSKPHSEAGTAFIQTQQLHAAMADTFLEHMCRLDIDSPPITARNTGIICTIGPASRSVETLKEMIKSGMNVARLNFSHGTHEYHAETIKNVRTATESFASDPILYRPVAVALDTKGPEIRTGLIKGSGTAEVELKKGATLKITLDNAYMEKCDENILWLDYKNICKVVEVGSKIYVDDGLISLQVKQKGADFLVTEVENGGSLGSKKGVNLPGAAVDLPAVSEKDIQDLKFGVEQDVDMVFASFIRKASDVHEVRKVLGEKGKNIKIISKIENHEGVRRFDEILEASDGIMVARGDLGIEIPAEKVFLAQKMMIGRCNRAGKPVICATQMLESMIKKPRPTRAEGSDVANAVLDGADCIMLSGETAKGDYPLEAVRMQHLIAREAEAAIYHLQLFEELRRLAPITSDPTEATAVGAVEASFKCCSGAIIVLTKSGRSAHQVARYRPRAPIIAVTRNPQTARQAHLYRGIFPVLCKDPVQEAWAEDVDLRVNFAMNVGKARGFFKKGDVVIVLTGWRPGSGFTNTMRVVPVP
Chain of Pyruvate kinase (Leishmania mexicana) (Q27686 2-499 E452W): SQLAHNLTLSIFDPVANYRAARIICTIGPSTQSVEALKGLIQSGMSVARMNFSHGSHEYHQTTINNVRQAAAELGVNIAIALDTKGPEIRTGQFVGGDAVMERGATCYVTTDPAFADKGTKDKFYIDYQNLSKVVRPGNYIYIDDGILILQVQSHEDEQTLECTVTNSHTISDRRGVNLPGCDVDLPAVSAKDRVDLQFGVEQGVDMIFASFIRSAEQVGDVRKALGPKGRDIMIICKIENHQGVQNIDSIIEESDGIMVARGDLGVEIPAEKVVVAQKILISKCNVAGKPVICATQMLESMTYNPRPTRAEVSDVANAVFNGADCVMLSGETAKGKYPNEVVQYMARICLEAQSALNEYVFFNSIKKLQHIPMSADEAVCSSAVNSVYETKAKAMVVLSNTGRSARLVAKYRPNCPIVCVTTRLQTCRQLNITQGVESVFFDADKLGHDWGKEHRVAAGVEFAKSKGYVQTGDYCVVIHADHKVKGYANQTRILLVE
Chain of Alpha-galactosidase A (Homo sapiens) (P06280 whole entry, looked up): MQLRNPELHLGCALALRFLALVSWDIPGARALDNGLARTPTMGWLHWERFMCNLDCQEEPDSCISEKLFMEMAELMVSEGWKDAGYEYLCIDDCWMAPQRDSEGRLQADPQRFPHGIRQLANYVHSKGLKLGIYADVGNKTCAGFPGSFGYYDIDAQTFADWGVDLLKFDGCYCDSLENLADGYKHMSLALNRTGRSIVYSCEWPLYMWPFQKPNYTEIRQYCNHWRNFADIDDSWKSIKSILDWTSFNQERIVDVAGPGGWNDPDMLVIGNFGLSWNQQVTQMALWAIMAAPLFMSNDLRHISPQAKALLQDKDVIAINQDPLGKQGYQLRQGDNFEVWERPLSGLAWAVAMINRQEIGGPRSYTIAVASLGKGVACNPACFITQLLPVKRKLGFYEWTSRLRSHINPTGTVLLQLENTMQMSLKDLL
Chain of Guanine nucleotide-binding protein G(i) subunit alpha-1 (Homo sapiens) (P63096 whole entry, looked up): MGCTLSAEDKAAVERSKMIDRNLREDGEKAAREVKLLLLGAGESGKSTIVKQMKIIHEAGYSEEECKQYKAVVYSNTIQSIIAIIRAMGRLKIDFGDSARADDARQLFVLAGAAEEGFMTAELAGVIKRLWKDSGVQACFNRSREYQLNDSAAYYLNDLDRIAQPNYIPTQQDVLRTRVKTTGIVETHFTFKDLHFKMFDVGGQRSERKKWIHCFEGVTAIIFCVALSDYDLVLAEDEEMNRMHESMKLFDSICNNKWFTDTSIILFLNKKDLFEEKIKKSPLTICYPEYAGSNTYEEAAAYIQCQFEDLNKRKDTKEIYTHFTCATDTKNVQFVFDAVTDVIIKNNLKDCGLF
Chain of 3',5'-cyclic-AMP phosphodiesterase 4B (Homo sapiens) (Q07343 whole entry, looked up): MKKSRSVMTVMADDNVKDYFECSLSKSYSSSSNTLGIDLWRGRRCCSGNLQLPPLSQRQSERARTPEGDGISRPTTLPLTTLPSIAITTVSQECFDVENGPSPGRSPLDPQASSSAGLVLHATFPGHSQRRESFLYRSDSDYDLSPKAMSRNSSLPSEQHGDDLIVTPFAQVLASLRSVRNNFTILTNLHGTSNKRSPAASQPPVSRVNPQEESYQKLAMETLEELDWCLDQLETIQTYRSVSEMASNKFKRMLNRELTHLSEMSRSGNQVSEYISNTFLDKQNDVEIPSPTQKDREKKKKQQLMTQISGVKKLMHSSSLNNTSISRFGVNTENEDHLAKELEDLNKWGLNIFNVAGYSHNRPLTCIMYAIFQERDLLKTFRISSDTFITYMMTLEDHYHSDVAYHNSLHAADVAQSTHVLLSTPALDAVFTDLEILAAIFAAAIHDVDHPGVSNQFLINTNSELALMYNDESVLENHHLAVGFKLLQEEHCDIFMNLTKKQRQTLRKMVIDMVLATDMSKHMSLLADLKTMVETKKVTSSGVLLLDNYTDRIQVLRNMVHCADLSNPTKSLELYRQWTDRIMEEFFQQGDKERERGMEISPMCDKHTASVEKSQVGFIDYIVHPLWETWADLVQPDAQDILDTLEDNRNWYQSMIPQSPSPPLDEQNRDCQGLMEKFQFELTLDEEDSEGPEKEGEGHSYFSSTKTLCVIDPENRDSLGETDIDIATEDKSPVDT

Regarding `CC(=Nc1cccc(O)c1)c1sc2ccccc2c1O`, the activity change, negative = inhibition in test [1] is -27.3%. In [2], the Potency is more than 20.6 µM.
With `COc1ccc(NC(=O)CSC2=C(C#N)C(c3ccco3)C3=C(CCCC3=O)N2)c(OC)c1` (stereo unspecified), the activity change, negative = inhibition in test [1] was -6.5%. In addition, the activity, negative = inhibition in [3] was -8.16%. For the same molecule, in test [2], the Potency is more than 20.6 µM. Also, the activation in test [4] is -27.4%.
Regarding `CCCCC(=O)c1c(C)cc(C)[nH]c1=O`, the activity change, negative = inhibition in [1] is 4.24%. Further, in test [3], the activity, negative = inhibition was 1.99%. In addition, the Potency in test [2] is more than 20.6 µM.
For `CCOC(=O)c1[nH]c2ccc(OC)cc2c1NC(=O)CN1CCN(c2ccccn2)CC1` the same measures were -9.84%, -2.44% and more than 20.6 µM.
With `OC1(C2(O)CC(c3ccccc3)ON2)CCCCC1` (stereo unspecified), the activity change, negative = inhibition in [1] was -7.93%. The activity, negative = inhibition in test [3] is -6.74%. Further, the Potency in test [2] is more than 20.6 µM. Besides, in test [4], the activation is -4.48%.
Consider `O=C(/C=C\c1ccc(O)cc1)c1ccc(O)cc1O`, for which the activity change, negative = inhibition in [1] is -30% [at 38 µM]. Besides, the activity, negative = inhibition in test [3] was 25.4% [at 38 µM]. Also, the Potency in [2] is more than 46 µM; in [5], more than 46 µM; in test [11], 12.6 µM (active); in [13], 15.8 µM (active). The Potency result in test [6], in test [7], in test [9], in test [10] and in test [14] was “inactive” in each case. Moreover, the molecule was classed as inactive in test [8], in [12], in test [15] and in test [16].

These data come from PubChem BioAssay (NCATS).
